Data from PubChem BioAssay (NCATS).
Inconclusive results are not listed. Entries that show only a call come without a potency. The source made the active and inactive calls. Calls follow the shape of the dose curve; as a rule, active = well fitted curve in the direction sought with a large enough effect; inconclusive = small, poorly fitted or top-dose-only effect, or another doubt; inactive = no such curve, though single readings can be large; an effect the other way counts as inactive or inconclusive.

Columns and labels:
[1] = target: Tyrosine-protein kinase Yes (Homo sapiens) (UniProt P07947); assay: qHTS for small molecule inhibitors of Yes1 kinase: Primary Screen (AID 686947); conditions: Yes1 kinase biochemical qHTS inhibition; series mostly up to 76.9 µM; also: nearly all actives have a fitted effect of over 60% in size; also: potency is read from the fitted curve at half-maximal effect
How it was run: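 ADP-Glo luminescence reports ADP formed by 4 nM Yes1 phosphorylating poly(E4Y) (0.3 mg/mL) with 0.1 mM ATP for 60 min at room temperature, following 20 min compound preincubation; normalised between DMSO wells with and without enzyme.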

[2] = qHTS for small molecule inhibitors of Yes1 kinase: Counter Assay (AID 686950); conditions: series mostly up to 76.9 µM;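 also: no kinase present so only ADP-Glo detection of a fixed ADP amount is tested; luminescence from ADP-Glo reporting ADP in a fixed ATP and ADP mixture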
How it was run: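 ADP-Glo luminescence read after a 60 min room-temperature incubation of compound with an ATP/ADP mix (0.08 mM/0.02 mM) and no kinase, following a 20 min compound preincubation. Signal scaled between ATP+ADP (max) and 0.1 mM ATP-only (min) wells; Tris pH 7.5, Mg2+, DTT.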

Tyrosine-protein kinase Yes (Homo sapiens), sequence (P07947 whole entry, looked up): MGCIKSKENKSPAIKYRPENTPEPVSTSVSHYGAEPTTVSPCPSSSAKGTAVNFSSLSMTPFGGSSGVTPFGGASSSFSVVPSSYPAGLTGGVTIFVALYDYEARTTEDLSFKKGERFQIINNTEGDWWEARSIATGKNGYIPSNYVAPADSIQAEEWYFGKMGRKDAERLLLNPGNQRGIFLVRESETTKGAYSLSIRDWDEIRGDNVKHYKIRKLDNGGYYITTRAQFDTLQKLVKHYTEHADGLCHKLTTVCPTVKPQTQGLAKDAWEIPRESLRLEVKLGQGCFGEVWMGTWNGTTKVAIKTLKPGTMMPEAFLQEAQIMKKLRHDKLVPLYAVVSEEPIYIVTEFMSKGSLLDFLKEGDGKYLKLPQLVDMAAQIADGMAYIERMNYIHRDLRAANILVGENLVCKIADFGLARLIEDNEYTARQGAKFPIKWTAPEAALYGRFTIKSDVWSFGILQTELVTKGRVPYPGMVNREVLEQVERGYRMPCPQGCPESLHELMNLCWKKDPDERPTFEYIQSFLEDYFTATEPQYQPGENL

| Compound | Potency [1] | outcome [2] |
| --- | --- | --- |
| CS(=O)(=O)CCNCc1ccc(-c2ccc3ncnc(Nc4ccc(OCc5cccc(C(F)(F)F)c5)cc4)c3c2)o1 | 6540 nM (active) | inactive |
| NS(=O)(=O)c1ccc(N=Nc2c(O)[nH]c3ccc(C(=O)NCCCn4ccnc4)cc23)cc1 | 2600 nM (active) | inactive |
| O=C(NCC1CC1)c1ccc(-c2cccc(C(=O)NC3CC3)c2)cc1 | inactive | inactive |
| NS(=O)(=O)c1ccc(N=Nc2c(O)[nH]c3ccc(Cl)cc23)cc1 | 36800 nM (active) | inactive |
| O=C1N=c2ccc(N=Cc3c(O)[nH]c4ccccc34)cc2=N1 | 2920 nM (active) | inactive |
| CCn1c(-c2nonc2N)nc2c(C#CC(C)(C)O)ncc(OCC3CCCN3)c21 (stereo unspecified) | 26000 nM (active) | inactive |
| CS(=O)(=O)CCNCc1ccc(-c2ccc3ncnc(Nc4ccc(OCc5ccccc5)c(Cl)c4)c3c2)o1 | 923 nM (active) | inactive |
| CCn1c(-c2nonc2N)nc2ccc(F)cc21 | inactive | inactive |
| COc1cccc(-c2c[nH]c3c(NN=Cc4ccncc4)ncnc23)c1 | 164 nM (active) | inactive |
| Nc1ncc(-c2cccc(S(N)(=O)=O)c2)c2scc(-c3ccc(F)c(Cl)c3)c12 | 368 nM (active) | inactive |
| COc1cc2ncn(-c3cc(OCCc4ccccc4)c(C(N)=O)s3)c2cc1OC | inactive | inactive |
| COc1cc2ncnc(Nc3ccc(C)c(O)c3)c2cc1OC | 164 nM (active) | inactive |
| Nc1nccc(C#Cc2cncnc2Nc2ccc(OCc3cccc(F)c3)c(Cl)c2)n1 | inactive | inactive |
